# Experimental data taken from PubChem BioAssay (NCI).
# Compounds without any hit were thinned out: in the full panel of roughly 79,000, 15% have a hit. Values without a mark were called inactive. The source made the active and inactive calls. Cut-off read from the data, not from the text of the source: active = growth inhibition above about 70%; inactive = the rest.
# Legend:
# [1] = NCI Yeast Anticancer Drug Screen. Data for the rad52 strain (AID 147);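 note: 0% = growth of vehicle-treated control cultures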; settings: S. cerevisiae rad52 mutant growth inhibition, hits give high values
# Summary of the method: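 Compounds are applied to a genetically defined yeast strain lacking normal DNA damage repair, and inhibition of growth is expressed relative to cultures given vehicle only.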
# [2] = NCI Yeast Anticancer Drug Screen. Data for the wt1 strain (AID 149);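 note: 0% = growth of vehicle-treated wt1 cultures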; settings: S. cerevisiae wt1 strain (SPY 50644) growth inhibition, hits give high values
# Summary of the method: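 Using yeast strain wt1, compound-induced growth inhibition was determined against vehicle-treated cultures.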
# [3] = NCI Yeast Anticancer Drug Screen. Data for the rad50EPP+ strain (AID 151);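 note: 0% = growth of vehicle-treated control cultures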; settings: S. cerevisiae rad50 mutant strain, hits give high values
# Summary of the method: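 Compounds were applied to the rad50EPP+ yeast strain, which bears a defined DNA repair alteration, and growth inhibition was determined relative to vehicle-treated cultures.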
# [4] = NCI Yeast Anticancer Drug Screen. Data for the mgt1 strain (AID 153); settings: S. cerevisiae mgt1 mutant growth inhibition, hits give high values
# Summary of the method: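 Strain: mgt1 yeast, one of a set carrying defined DNA damage repair or cell cycle control alterations. Compound-treated growth compared with vehicle.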
# [5] = NCI Yeast Anticancer Drug Screen. Data for the rad50 strain (AID 155);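 note: 0% = growth of vehicle-only cultures of the same strain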; settings: S. cerevisiae rad50 strain growth inhibition, hits give high values
# Summary of the method: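 Relative growth inhibition (compound vs vehicle) was measured in yeast with a defined repair-gene alteration.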
# [6] = NCI Yeast Anticancer Drug Screen. Data for the mec2-1 strain (AID 157); settings: S. cerevisiae mec2-1 strain, hits give high values
# Summary of the method: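 Strain: mec2-1 (DNA repair/cell cycle alteration). Compound exposure, then growth measured; inhibition expressed relative to vehicle.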
# [7] = NCI Yeast Anticancer Drug Screen. Data for the rad14 strain (AID 159);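 note: 0% = growth of vehicle-treated control cultures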; settings: S. cerevisiae rad14 strain growth inhibition, hits give high values
# Summary of the method: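 Screen for anticancer potential: a yeast strain altered in DNA damage repair is grown with compound, and reduced growth is quantified against vehicle controls.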
# [8] = NCI Yeast Anticancer Drug Screen. Data for the sgs1 mgt1 strain (AID 161);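 note: 0% = growth of cultures given vehicle only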; settings: S. cerevisiae sgs1 mgt1 strain, hits give high values
# Summary of the method: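 Inhibition of yeast growth, normalised to vehicle-treated controls, is reported for a strain bearing genetic alterations in DNA damage repair.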
# [9] = NCI Yeast Anticancer Drug Screen. Data for the CLN2oe strain (AID 163);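 note: 0% = growth of vehicle-only control cultures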; settings: S. cerevisiae CLN2oe strain, hits give high values
# Summary of the method: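 Growth of a genetically modified yeast strain is measured after compound exposure and compared with cultures given vehicle alone.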
# [10] = NCI Yeast Anticancer Drug Screen. Data for the cln2 rad14 strain (AID 165);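 note: 0% = growth equal to vehicle treated cultures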; settings: S. cerevisiae cln2 rad14 strain, hits give high values
# Summary of the method: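 Compounds are applied to the cln2 rad14 yeast strain, and growth is then compared with that of vehicle-treated cultures to give inhibition.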
# [11] = NCI Yeast Anticancer Drug Screen. Data for the bub3 strain (AID 167); settings: S. cerevisiae bub3 mutant strain, hits give high values
# Summary of the method: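 Screening used yeast with an engineered genetic alteration affecting cell cycle control. Compound-exposed cultures were compared with vehicle cultures, and reduced growth was taken as inhibition.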
# [12] = NCI Yeast Anticancer Drug Screen. Data for the wt2 strain (AID 169);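 note: 0% = growth of vehicle-treated yeast cultures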; settings: S. cerevisiae wt2 strain growth inhibition, hits give high values
# Summary of the method: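 This strain belongs to a panel of yeast strains with defined genetic alterations in DNA damage repair or cell cycle control. Compounds are applied, and growth inhibition is measured against vehicle-treated cultures.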
# [13] = NCI Yeast Anticancer Drug Screen. Data for the mlh1 strain (AID 171);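 note: 0% = growth of vehicle-treated control cultures of the same strain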; settings: S. cerevisiae mlh1 strain growth inhibition, hits give high values
# Summary of the method: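 Growth of the mutant yeast strain after compound exposure, expressed as inhibition relative to vehicle-only controls.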
# [14] = NCI Yeast Anticancer Drug Screen. Data for the sgs1 strain (AID 173);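 note: 0% = growth of vehicle-only control cultures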; settings: S. cerevisiae sgs1 mutant, hits give high values
# Summary of the method: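 Growth of a yeast strain bearing a defined genetic alteration is measured after compound treatment. Inhibition is expressed relative to vehicle-only controls.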
# [15] = NCI Yeast Anticancer Drug Screen. Data for the mlh1 rad18 strain (AID 175); settings: S. cerevisiae mlh1 rad18 strain growth inhibition, hits give high values
# Summary of the method: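 Read-out is yeast growth inhibition, calculated against vehicle-only controls. The compound was applied to a strain engineered with DNA damage repair alterations.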
# [16] = NCI Yeast Anticancer Drug Screen. Data for the rad18 strain (AID 177); settings: S. cerevisiae rad18 mutant growth inhibition, hits give high values
# Summary of the method: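 Growth of the mutant yeast strain after compound exposure, normalised to vehicle-only cultures.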
# [17] = at 5.0 µM (retest, dose inferred, filed as 0.5)
# [18] = at 50.0 µM (retest, dose inferred, filed as 5.0)
smiles,measurement,setting,value
CCOC(=O)Nc1ccc(C)c(NC(=O)OCC)c1,growth inhibition,[1]; at 1.2 µM,3%
same,growth inhibition,[1]; at 3.7 µM,8%
same,growth inhibition,[1]; at 11.0 µM,15%
same,growth inhibition,[1]; at 33.0 µM,21%
same,growth inhibition,[1]; at 100.0 µM,23%
same,growth inhibition,[2]; at 1.2 µM,6%
same,growth inhibition,[2]; at 3.7 µM,13%
same,growth inhibition,[2]; at 11.0 µM,12%
same,growth inhibition,[2]; at 33.0 µM,15%
same,growth inhibition,[2]; at 100.0 µM,17%
same,growth inhibition,[3]; at 1.2 µM,4%
same,growth inhibition,[3]; at 3.7 µM,8%
same,growth inhibition,[3]; at 11.0 µM,19%
same,growth inhibition,[3]; at 33.0 µM,34%
same,growth inhibition,[3]; at 100.0 µM,47%
same,growth inhibition,[4]; at 1.2 µM,3%
same,growth inhibition,[4]; at 3.7 µM,9%
same,growth inhibition,[4]; at 11.0 µM,12%
same,growth inhibition,[4]; at 33.0 µM,12%
same,growth inhibition,[4]; at 100.0 µM,16%
same,growth inhibition,[5]; at 1.2 µM,5%
same,growth inhibition,[5]; at 3.7 µM,6%
same,growth inhibition,[5]; [17],22%
same,growth inhibition,[5]; at 11.0 µM,16%
same,growth inhibition,[5]; at 33.0 µM,19%
same,growth inhibition,[5]; [18],80% (active)
same,growth inhibition,[5]; at 50.0 µM,-1.75%
same,growth inhibition,[5]; at 100.0 µM,26%
same,growth inhibition,[6]; at 1.2 µM,4%
same,growth inhibition,[6]; at 3.7 µM,8%
same,growth inhibition,[6]; [17],-2%
same,growth inhibition,[6]; at 11.0 µM,11%
same,growth inhibition,[6]; at 33.0 µM,19%
same,growth inhibition,[6]; [18],14%
same,growth inhibition,[6]; at 50.0 µM,6%
same,growth inhibition,[6]; at 100.0 µM,20%
same,growth inhibition,[7]; at 1.2 µM,3%
same,growth inhibition,[7]; at 3.7 µM,7%
same,growth inhibition,[7]; at 11.0 µM,10%
same,growth inhibition,[7]; at 33.0 µM,15%
same,growth inhibition,[7]; at 100.0 µM,21%
same,growth inhibition,[8]; [17],11%
same,growth inhibition,[8]; [18],57%
same,growth inhibition,[8]; at 50.0 µM,4.65%
same,growth inhibition,[9]; at 1.2 µM,9%
same,growth inhibition,[9]; at 3.7 µM,13%
same,growth inhibition,[9]; at 11.0 µM,23%
same,growth inhibition,[9]; at 33.0 µM,23%
same,growth inhibition,[9]; at 100.0 µM,23%
same,growth inhibition,[10]; [17],11%
same,growth inhibition,[10]; [18],23%
same,growth inhibition,[10]; at 50.0 µM,-38.4%
same,growth inhibition,[11]; at 1.2 µM,2%
same,growth inhibition,[11]; at 3.7 µM,8%
same,growth inhibition,[11]; [17],35%
same,growth inhibition,[11]; at 11.0 µM,7%
same,growth inhibition,[11]; at 33.0 µM,13%
same,growth inhibition,[11]; [18],76% (active)
same,growth inhibition,[11]; at 50.0 µM,14.3%
same,growth inhibition,[11]; at 100.0 µM,13%
same,growth inhibition,[12]; at 1.2 µM,4%
same,growth inhibition,[12]; at 3.7 µM,8%
same,growth inhibition,[12]; at 11.0 µM,10%
same,growth inhibition,[12]; at 33.0 µM,14%
same,growth inhibition,[12]; at 100.0 µM,13%
same,growth inhibition,[13]; at 1.2 µM,3%
same,growth inhibition,[13]; at 3.7 µM,8%
same,growth inhibition,[13]; at 11.0 µM,14%
same,growth inhibition,[13]; at 33.0 µM,19%
same,growth inhibition,[13]; at 100.0 µM,23%
same,growth inhibition,[14]; at 1.2 µM,3%
same,growth inhibition,[14]; at 3.7 µM,6%
same,growth inhibition,[14]; at 11.0 µM,12%
same,growth inhibition,[14]; at 33.0 µM,20%
same,growth inhibition,[14]; at 100.0 µM,30%
same,growth inhibition,[15]; [17],34%
same,growth inhibition,[15]; [18],78% (active)
same,growth inhibition,[15]; at 50.0 µM,8.35%
same,growth inhibition,[16]; at 1.2 µM,8%
same,growth inhibition,[16]; at 3.7 µM,14%
same,growth inhibition,[16]; at 11.0 µM,30%
same,growth inhibition,[16]; at 33.0 µM,61%
same,growth inhibition,[16]; at 100.0 µM,82% (active)
CC(C)=CCc1c2c(c(O)c3c(=O)c(-c4ccc(O)c(O)c4)coc13)C=CC(C)(C)O2,growth inhibition,[1]; at 1.2 µM,-32%
same,growth inhibition,[1]; at 3.7 µM,-19%
same,growth inhibition,[1]; at 11.0 µM,96% (active)
same,growth inhibition,[1]; at 33.0 µM,93% (active)
same,growth inhibition,[1]; at 100.0 µM,87% (active)
same,growth inhibition,[2]; at 1.2 µM,-20%
same,growth inhibition,[2]; at 3.7 µM,-32%
same,growth inhibition,[2]; at 11.0 µM,79% (active)
same,growth inhibition,[2]; at 33.0 µM,93% (active)
same,growth inhibition,[2]; at 100.0 µM,89% (active)
same,growth inhibition,[3]; at 1.2 µM,-63%
same,growth inhibition,[3]; at 3.7 µM,-42%
same,growth inhibition,[3]; at 11.0 µM,-21%
same,growth inhibition,[3]; at 33.0 µM,-8%
same,growth inhibition,[3]; at 100.0 µM,-31%
same,growth inhibition,[4]; at 1.2 µM,-55%
same,growth inhibition,[4]; at 3.7 µM,-33%
same,growth inhibition,[4]; at 11.0 µM,94% (active)
same,growth inhibition,[4]; at 33.0 µM,92% (active)
same,growth inhibition,[4]; at 100.0 µM,87% (active)
same,growth inhibition,[5]; at 1.2 µM,-36%
same,growth inhibition,[5]; at 3.7 µM,-17%
same,growth inhibition,[5]; [17],-3%
same,growth inhibition,[5]; at 11.0 µM,93% (active)
same,growth inhibition,[5]; at 33.0 µM,93% (active)
same,growth inhibition,[5]; [18],91% (active)
same,growth inhibition,[5]; at 50.0 µM,84.8% (active)
same,growth inhibition,[5]; at 100.0 µM,88% (active)
same,growth inhibition,[6]; at 1.2 µM,-89%
same,growth inhibition,[6]; at 3.7 µM,-93%
same,growth inhibition,[6]; [17],30%
same,growth inhibition,[6]; at 11.0 µM,87% (active)
same,growth inhibition,[6]; at 33.0 µM,91% (active)
same,growth inhibition,[6]; [18],93% (active)
same,growth inhibition,[6]; at 50.0 µM,88% (active)
same,growth inhibition,[6]; at 100.0 µM,85% (active)
same,growth inhibition,[7]; at 1.2 µM,-72%
same,growth inhibition,[7]; at 3.7 µM,-68%
same,growth inhibition,[7]; at 11.0 µM,91% (active)
same,growth inhibition,[7]; at 33.0 µM,91% (active)
same,growth inhibition,[7]; at 100.0 µM,87% (active)
same,growth inhibition,[8]; [17],18%
same,growth inhibition,[8]; [18],93% (active)
same,growth inhibition,[8]; at 50.0 µM,87.5% (active)
same,growth inhibition,[9]; at 1.2 µM,-32%
same,growth inhibition,[9]; at 3.7 µM,-5%
same,growth inhibition,[9]; at 11.0 µM,95% (active)
same,growth inhibition,[9]; at 33.0 µM,91% (active)
same,growth inhibition,[9]; at 100.0 µM,81% (active)
same,growth inhibition,[10]; [17],23%
same,growth inhibition,[10]; [18],92% (active)
same,growth inhibition,[10]; at 50.0 µM,83.5% (active)
same,growth inhibition,[11]; at 1.2 µM,-29%
same,growth inhibition,[11]; at 3.7 µM,-28%
same,growth inhibition,[11]; [17],14%
same,growth inhibition,[11]; at 11.0 µM,90% (active)
same,growth inhibition,[11]; at 33.0 µM,93% (active)
same,growth inhibition,[11]; [18],92% (active)
same,growth inhibition,[11]; at 50.0 µM,84.8% (active)
same,growth inhibition,[11]; at 100.0 µM,87% (active)
same,growth inhibition,[12]; at 1.2 µM,-50%
same,growth inhibition,[12]; at 3.7 µM,-52%
same,growth inhibition,[12]; at 11.0 µM,77% (active)
same,growth inhibition,[12]; at 33.0 µM,92% (active)
same,growth inhibition,[12]; at 100.0 µM,87% (active)
same,growth inhibition,[13]; at 1.2 µM,5%
same,growth inhibition,[13]; at 3.7 µM,14%
same,growth inhibition,[13]; at 11.0 µM,90% (active)
same,growth inhibition,[13]; at 33.0 µM,93% (active)
same,growth inhibition,[13]; at 100.0 µM,86% (active)
same,growth inhibition,[14]; at 1.2 µM,-46%
same,growth inhibition,[14]; at 3.7 µM,-36%
same,growth inhibition,[14]; at 11.0 µM,91% (active)
same,growth inhibition,[14]; at 33.0 µM,91% (active)
same,growth inhibition,[14]; at 100.0 µM,85% (active)
same,growth inhibition,[15]; [17],43%
same,growth inhibition,[15]; [18],90% (active)
same,growth inhibition,[15]; at 50.0 µM,85.1% (active)
same,growth inhibition,[16]; at 1.2 µM,-24%
same,growth inhibition,[16]; at 3.7 µM,-4%
same,growth inhibition,[16]; at 11.0 µM,94% (active)
same,growth inhibition,[16]; at 33.0 µM,93% (active)
same,growth inhibition,[16]; at 100.0 µM,89% (active)
